Chronic BCR inh: inhibitors of chronic active B-cell receptor signaling; AID 493014; 340,000 tested, 0.05% active; Potency, µM (top dose mostly 46.1 µM), for the others: at the top dose activity change, negative = inhibition, actives largely listed as inhibitors; ABC-DLBCL IkBa-CBG/CBR reporter, luminescence ratio, 4 h; active means well fitted inhibition curve with a large enough effect in the signal ratio, with a control signal flat, not every such curve was filed as active; inconclusive means small, poorly fitted or top-dose-only effect, or effect the other way, or a change in a side signal; the % refers to the signal ratio;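 further: potency means the concentration at half of the fitted maximal effect; plate controls were basal doxycycline-induced cells for no effect and cells given 10 µM MG132 for full effect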
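TMD8 human ABC-DLBCL cells with doxycycline-inducible IκBα–green luciferase fusion and unfused red luciferase, in 0.5% FBS medium; compounds up to 46 uM, 4 h at 37C. Green/red luminescence ratio, filter-overlap corrected, fitted to concentration-response curves.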
DRD3 agonist: agonists of human D3 dopamine receptor. D3R DiscoveRx beta-arrestin cells, luminescence, 90 min. max activation, %. 410,000 tested, 0.58% active. AID 652048; in the data active means max activation above about 30%; further: 0% is about no effect
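Agonist-mode cell screen: cells plated at 1500/well and incubated overnight at 37 °C, then exposed to library compounds for 90 min at 37 °C. Detection reagent was added for 30–60 min at room temperature, and luminescence was read.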
DRD3 antagonist: D3 dopamine receptor (human) antagonism; D3R cells, DiscoveRx beta-arrestin luminescence, antagonist mode; hits give low values; max response, negative = inhibition, %; 360,000 tested, 2.5% active; in the data active means max response below about -50%; inconclusive means no clear call, values can overlap the other calls; further: on the % scale 0 is the no-effect control and ±100 the full control effect
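Cells expressing the human receptor were seeded at 1500 cells/well, incubated overnight at 37 degrees C in 5% CO2, then exposed to library compounds with dopamine controls for 90 minutes at 37 degrees C before luminescent detection.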
D1 antagonist: antagonists of human D1 dopamine receptor | P21728 | HEK293 TREx D1 cells, calcium flux, dopamine EC80; hits give low values | activity change, negative = inhibition, % at 10 µM | 360,000 tested, 3.2% active | AID 504652; in the data active means activity change below about -30%; further: on the % scale 0 is the no-effect control and ±100 the full control effect
Target sequence (P21728 whole entry, looked up): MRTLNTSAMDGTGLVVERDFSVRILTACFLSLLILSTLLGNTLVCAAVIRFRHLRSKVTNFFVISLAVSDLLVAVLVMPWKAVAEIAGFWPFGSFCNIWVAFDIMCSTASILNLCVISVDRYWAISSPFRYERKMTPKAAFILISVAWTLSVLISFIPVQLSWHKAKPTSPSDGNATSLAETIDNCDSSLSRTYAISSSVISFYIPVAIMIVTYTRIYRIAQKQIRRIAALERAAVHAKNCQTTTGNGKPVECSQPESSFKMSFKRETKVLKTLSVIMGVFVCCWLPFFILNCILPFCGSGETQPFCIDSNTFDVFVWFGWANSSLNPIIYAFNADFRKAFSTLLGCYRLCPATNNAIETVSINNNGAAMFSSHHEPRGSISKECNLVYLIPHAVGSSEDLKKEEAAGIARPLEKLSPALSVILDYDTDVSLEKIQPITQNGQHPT
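Calcium flux readout: force-coupled, inducible Hek293 Trex D1 line, cells induced overnight at 30 C with tetracycline, dye-loaded 30–90 min at RT. Antagonism scored against EC80 dopamine challenge given 180 s after compound.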
D1 PAM: enhances dopamine response at the human D1 receptor | potentiation, % at 10 µM | HEK293 TREx D1 cells, calcium flux, dopamine EC20 potentiation | 360,000 tested, 0.036% active; in the data active means potentiation above about 30%; further: 0% is about no effect
D1 agonist: human D1 receptor agonism; HEK293 T-REx D1 cells, calcium flux, agonist mode; activation, % at 2 µM; 360,000 tested, 1% active; P21728; in the data active means activation above about 30%; further: 0% is about no effect
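Agonism was scored from calcium flux recorded over 180 s (1 read/s) after pintool compound addition, following a 10-cycle baseline. Cells were inducible force-coupled HEK293 TREx D1, plated overnight at 30 C and loaded with no-wash calcium dye.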
* marks the source's active call; other numbers are inactive results; ! = a repeat was not active. Compounds with a hit are over-represented: about 6% of the library has one in this group of screens.

`COc1cc(C#Cc2c(-c3cncn3C)n(C)c3ccc(-c4ccc(OC)c(OC)c4)cc23)cc(OC)c1` gave Chronic BCR inh inconclusive, DRD3 agonist 70*, DRD3 antagonist 105, D1 PAM -5 and D1 agonist 2.
For Cc1ccc(-c2nc3ccccc3nc2-c2ccccc2)cc1 the results were Chronic BCR inh inconclusive, DRD3 agonist -3, DRD3 antagonist 21, D1 antagonist -6, D1 PAM 1 and D1 agonist 4.
For CCCCCOc1ccc(NC(=O)Cc2csc(C)n2)cc1 the results were DRD3 agonist 5, D1 antagonist 7, D1 PAM -1 and D1 agonist -1.
Screening COc1ccc(S(=O)(=O)N2CCC(n3c(C(F)(F)F)nc4cccnc43)CC2)cc1OC returned DRD3 agonist -13, D1 antagonist -4, D1 PAM -3 and D1 agonist 5.
Screening Fc1cc(F)nc(NCc2ccccc2)n1 returned Chronic BCR inh inconclusive, DRD3 agonist 37*, DRD3 antagonist 12, D1 antagonist 14, D1 PAM 1 and D1 agonist 3.
Screening COc1ccc(-n2nnnc2C(c2ccnc3ccccc23)N2CCN(C/C=C/c3ccccc3)CC2)cc1 (centres undefined) returned DRD3 agonist -14 and DRD3 antagonist -54*.
Screening Cc1cccc(C)c1NC(=O)C(c1cccc2ccccc12)n1c(=O)c(-c2cc3ccccc3[nH]2)nc2ccccc21 (centres undefined) returned DRD3 agonist -3 and DRD3 antagonist 14.
`COC(=O)CC1Oc2ccccc2-n2cc(-c3ccc(Cl)cc3)nc21` (centres undefined) gave DRD3 agonist -3, D1 antagonist 2, D1 PAM -6 and D1 agonist 2.
`Cc1ccc(C)c(NC(=O)Cn2c(=O)n(CCCS(=O)(=O)C3CCCCC3)c(=O)c3ccccc32)c1` gave DRD3 agonist -3, D1 antagonist -8, D1 PAM -3 and D1 agonist 9.
CC(=O)COc1ccc2cc(-c3ccccc3)c(=O)oc2c1 was read as Chronic BCR inh -1%, DRD3 agonist -3, DRD3 antagonist 4, D1 antagonist -13, D1 PAM -3 and D1 agonist 9.
For COCc1c(C(=O)N2CCN(CCOc3ccccc3)CC2)oc2ccccc12 the results were Chronic BCR inh -12%, DRD3 agonist 88*, DRD3 antagonist -7, D1 antagonist -45* and D1 agonist 5.
CCOC(=O)C(NC(=O)Nc1ccc(F)cc1)(OCC)C(F)(F)F (centres undefined) was read as Chronic BCR inh 2%, DRD3 agonist -7, DRD3 antagonist -53*, D1 antagonist 10, D1 PAM 2 and D1 agonist 2.
For CNc1ncnc2c1ncn2[C@H]1CN(CCN2CCOCC2)C[C@@H](CO)O1 the results were DRD3 agonist 1 and DRD3 antagonist 18.
`Cc1cc(Br)cc2c1N(Cc1ccccc1OC(C)C)C(=O)C2=O` gave DRD3 agonist -19, D1 antagonist -51*, D1 PAM -1 and D1 agonist 1.
`CSc1ccc(CN2CCC(C)(Oc3cccc(C#N)c3)C2)cc1` (centres undefined) gave DRD3 agonist -6 and DRD3 antagonist inconclusive.
O=C(CCC1CCCN(C(=O)c2ccc3c(c2)OCO3)C1)NCc1ccc(F)c(F)c1 (centres undefined) was read as Chronic BCR inh 1%, DRD3 agonist -2, DRD3 antagonist -9, D1 antagonist -30*, D1 PAM -4 and D1 agonist 1.
`COc1ccc(NC(=O)C2CCN(c3cnccn3)CC2)cc1Cl` gave Chronic BCR inh 1%, DRD3 agonist 2, DRD3 antagonist 8, D1 antagonist -58*!, D1 PAM -6 and D1 agonist 5.
COCCn1c(C)cc(C(=O)COC(=O)c2cncc(Br)c2)c1C was read as Chronic BCR inh 0%, DRD3 agonist -4, DRD3 antagonist -10, D1 antagonist -5, D1 PAM 8 and D1 agonist 2.
For CC(=O)Nc1c(C)nn(-c2ccccc2)c1N1CCC(C(=O)Nc2cc(F)ccc2F)CC1 the results were DRD3 agonist 5, D1 antagonist 0, D1 PAM 3 and D1 agonist 1.
`COc1ccc(NC(=O)CSc2nc(-c3cccs3)cc(C(F)(F)F)c2C#N)cc1` gave DRD3 agonist 3, D1 antagonist -3, D1 PAM 2 and D1 agonist 14.
For CCCC1CCC(C(=O)Nn2cnc3ccccc3c2=O)CC1 (centres undefined) the results were Chronic BCR inh 2%, DRD3 agonist 2, DRD3 antagonist 2, D1 antagonist 13, D1 PAM 4 and D1 agonist -4.
COc1cc(OC)c(OC)cc1CN1CCCC(C(=O)c2ccc3c(c2)OCO3)C1 (centres undefined) was read as Chronic BCR inh -5%, DRD3 agonist -18, DRD3 antagonist -93*, D1 antagonist -10, D1 PAM -5 and D1 agonist 1.
For Cc1cc(C)nc(SCCCNCc2c(F)cccc2Cl)n1 the results were Chronic BCR inh -2%, DRD3 agonist -14, DRD3 antagonist -7, D1 antagonist -10, D1 PAM 0 and D1 agonist 4.
`CCOc1ccc(-c2cnc(NCc3cccc4ccccc34)n2CCOC)cc1` gave Chronic BCR inh -13%, DRD3 agonist -18, DRD3 antagonist -9, D1 antagonist -58*, D1 PAM -6 and D1 agonist 18.
`CCSC1=NC2(CCCCC2)Nc2sc3c(c21)CCCC3` gave Chronic BCR inh 9%, DRD3 agonist 0, DRD3 antagonist -61*, D1 antagonist -1, D1 PAM -1 and D1 agonist 2.
For COc1ccc(CNC(=O)C[C@@H]2C[C@H]3c4cc(NC(=O)NC5CCCC5)ccc4O[C@H]3[C@H](CO)O2)cc1 the results were DRD3 agonist -7 and DRD3 antagonist -18.
For O=C(CSc1nnc(Cc2ccccc2)o1)N1CCCc2ccccc21 the results were Chronic BCR inh 6%, DRD3 agonist -9, DRD3 antagonist -15, D1 antagonist 4, D1 PAM -5 and D1 agonist 0.
Screening C=CCN=c1scc(C)n1/N=C/c1ccc(O)c(O)c1 returned Chronic BCR inh inconclusive, DRD3 agonist 31*, DRD3 antagonist 13, D1 antagonist -50*, D1 PAM -4 and D1 agonist 2.
